Assay outcomes deposited in PubChem BioAssay by several laboratories.
An excerpt weighted towards active compounds, which were near 3.5% of everything screened.
PG9 Ab binder – binds the HIV-1 gp120 antibody PG9 | TR-FRET gp120-PG9 antibody binding | inhibition, % at 6.7 µM | 360,000 tested, 0.43% active | AID 624416; in the data active = inhibition above about 8.5%
UHRF1 binding – UHRF1 methyl-DNA binding inhibition; UHRF1 binding to methylated oligo, TR-FRET; inhibition, % at 4.4 µM; 370,000 tested, 0.75% active; AID 687016;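 note: UHRF1 SRA domain binding a hemimethylated CpG hairpin DNA probe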
rCAG RNA binder – r(CAG) repeat RNA binding; 370,000 tested, 1.3% active; inhibition, % at 3 µM; TO-PRO-1 dye displacement fluorescence;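 active = inhibition above the plate cutoff, the mean of all test compounds on that plate plus 3 SD, cut at about 35% in these data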;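 note: higher means more dye released from RNA so lower well fluorescence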
LEDGF integ inh – blocks HIV-1 LEDGF/p75-dependent DNA integration | TR-FRET IN-LEDGF/p75 DNA integration, Eu/Cy5 | inhibition, % at 3.7 µM | 370,000 tested, 0.64% active;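 active = inhibition above the screen-wide mean plus 3 SD, cut at about 13% in these data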;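 note: signal is the Cy5 over europium emission ratio at 671 and 618 nm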
MBD2 DNA inh – MBD2-methylated oligo binding inhibition | TR-FRET, MBD2 binding to methylated oligonucleotide | inhibition, % at 4.4 µM | 370,000 tested, 0.31% active | AID 686964; in the data active = inhibition above about 13%
Target sequence (Q9UBB5 whole entry, looked up): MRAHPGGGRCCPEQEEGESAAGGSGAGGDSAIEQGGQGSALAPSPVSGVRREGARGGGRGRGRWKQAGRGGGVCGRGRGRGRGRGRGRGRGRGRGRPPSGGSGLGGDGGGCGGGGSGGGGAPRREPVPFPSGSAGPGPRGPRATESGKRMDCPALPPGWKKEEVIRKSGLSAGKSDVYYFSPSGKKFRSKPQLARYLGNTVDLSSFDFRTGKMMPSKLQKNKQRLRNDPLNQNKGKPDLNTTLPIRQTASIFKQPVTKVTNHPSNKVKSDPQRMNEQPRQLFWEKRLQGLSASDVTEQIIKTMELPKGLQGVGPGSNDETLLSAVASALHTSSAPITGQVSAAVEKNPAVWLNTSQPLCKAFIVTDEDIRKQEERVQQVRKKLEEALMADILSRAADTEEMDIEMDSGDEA
DNMT1 inh – blocks human DNA methyltransferase DNMT1; P26358; AID 588458; DNMT1 molecular beacon, Hinp1I cleavage, fluorescence; inhibition (reported as % activation of signal), % at 10 µM; 360,000 tested, 0.83% active; in the data active = inhibition above about 50%
rCAG binder conf – r(CAG) RNA repeat binding, confirmation | inhibition, % at 3 µM | AID 652065 | 4,300 tested, 70% active | shares compounds with rCAG RNA binder | TO-PRO-1 dye displacement fluorescence;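 active = inhibition above a per-plate cutoff, the mean inhibition of sample wells plus 3 SD, cut at about 35% in these data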;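 note: loss of TO-PRO-1 fluorescence as compound displaces dye from 1x1 AA loop RNA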
dCAG dye counter – disrupts DNA CAG TO-PRO-1 complex, flagging rCAG hits; 4,300 tested, 94% active; shares compounds with rCAG RNA binder; inhibition, % at 3 µM; d(CAG) DNA oligo TO-PRO-1 dye displacement, fluorescence;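 active = inhibition above its plate's cutoff, the mean test-well inhibition plus 3 SD, cut at about 4.8% in these data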;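 note: hits displace the dye from DNA and so lower well fluorescence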
UHRF1 DNA bind – counter-screen for MBD2 inhibitors: human UHRF1 methylated DNA binding inhibitors | AID 720530 | inhibition, % at 4.4 µM | shares compounds with MBD2 DNA inh | UHRF1 binding to methylated oligonucleotide, TR-FRET | 1,000 tested, 25% active;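 note: UHRF1 SRA domain binding a labeled hemimethylated CpG hairpin DNA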
MBD2 confirm – MBD2-DBD methyl-DNA binding inhibition, TR-FRET confirmation; shares compounds with MBD2 DNA inh; TR-FRET MBD2-DBD binding to methylated oligonucleotide; inhibition, % at 4.4 µM; 1,000 tested, 26% active; AID 720531; in the data active = inhibition above about 14%
IN multimer act – counter-screen for LEDGF/p75 integration inhibitors: HIV-1 integrase multimerization activators; activation, % at 7.7 µM; 2,000 tested, 17% active; TR-FRET HIV-1 integrase multimerization, biochemical; shares compounds with LEDGF integ inh; AID 1053131; in the data active = activation above about 8.9%
TR-FRET interf – TR-FRET optical interference, LEDGF/p75 integration counter-screen. inhibition, % at 7.7 µM. shares compounds with LEDGF integ inh. 2,000 tested, under 10 active. TR-FRET optical interference counterscreen, HIV-1 IN multimerization. AID 1053135;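 active = inhibition above the mean over all tested compounds plus 3 SD, which no compound reached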
LEDGF integ conf – LEDGF/p75-dependent HIV-1 integration inhibition, confirmation; 2,000 tested, 36% active; TR-FRET LEDGF/p75-dependent HIV-1 integration, biochemical; inhibition, % at 3.7 µM; AID 1053136; shares compounds with LEDGF integ inh; in the data active = inhibition above about 14%
Numbers stand for hits. Cut-off read from the data, not from the text of the source, unless noted: active = inhibition above about 21%; inactive = the rest.

For Cc1ccc(CN(Cc2ccc(C)o2)C(=S)NCC(=O)O)cc1 the results were PG9 Ab binder inactive, UHRF1 binding inactive, rCAG RNA binder inactive, LEDGF integ inh inactive, MBD2 DNA inh inactive and DNMT1 inh inactive.
Screening O=C(/C=C/c1ccco1)c1cccnc1 returned PG9 Ab binder inactive, UHRF1 binding 84.0, rCAG RNA binder 36.1, LEDGF integ inh 67.0, MBD2 DNA inh 31.2, DNMT1 inh inactive, rCAG binder conf inactive, dCAG dye counter 5.2, UHRF1 DNA bind 44.2, MBD2 confirm 19.7, IN multimer act inactive, TR-FRET interf inactive and LEDGF integ conf 50.9.
`COc1ccc(-c2ccc3c(n2)CCCN3Cc2ccccc2C(F)(F)F)cc1` gave PG9 Ab binder inactive, UHRF1 binding inactive, rCAG RNA binder inactive, LEDGF integ inh inactive and MBD2 DNA inh inactive.
Screening O=c1cc(-c2ccccc2)oc2cc(O)c(O)c(O)c12 returned PG9 Ab binder inactive, UHRF1 binding inactive, rCAG RNA binder 38.3, LEDGF integ inh 29.9, MBD2 DNA inh inactive, DNMT1 inh inactive, rCAG binder conf inactive, dCAG dye counter 14.2, IN multimer act inactive, TR-FRET interf inactive and LEDGF integ conf 25.8.
Cc1cccc(N2CCN(C(=O)C3CCC(CNS(=O)(=O)c4cccs4)CC3)CC2)c1C (configuration not stated) was read as PG9 Ab binder inactive, UHRF1 binding inactive, rCAG RNA binder inactive, LEDGF integ inh inactive, MBD2 DNA inh inactive and DNMT1 inh inactive.
`CCCc1cc(C(=O)NC(C)C2CCCO2)cs1` (configuration not stated) gave PG9 Ab binder inactive, UHRF1 binding inactive, rCAG RNA binder inactive, LEDGF integ inh inactive, MBD2 DNA inh inactive and DNMT1 inh inactive.
Screening CCCC(=O)N1CCC1(C)C(=O)Nc1cccc(F)c1 (configuration not stated) returned DNMT1 inh inactive.
`COC(=O)c1ccccc1NCc1cc(=O)oc2cc(O)c(O)cc12` gave PG9 Ab binder inactive, UHRF1 binding inactive, rCAG RNA binder 36, LEDGF integ inh 21, MBD2 DNA inh inactive, DNMT1 inh inactive, rCAG binder conf 52, dCAG dye counter 23, IN multimer act inactive, TR-FRET interf inactive and LEDGF integ conf 34.
Screening COc1ccc(C2C(C#N)=C(N)Oc3c2ccc2cccnc32)cc1OC (configuration not stated) returned PG9 Ab binder inactive, UHRF1 binding inactive, rCAG RNA binder inactive, LEDGF integ inh inactive, MBD2 DNA inh inactive and DNMT1 inh inactive.
